Assay results from PubChem BioAssay (NCI).
Where “and” joins values, the source holds several entries; their conditions need not be identical. Identical values can stand only once. Compounds without any hit were thinned out: in the full panel of roughly 79,000, 15% have a hit. The source holds several records for some structures; these can differ, active in one and inactive in another. Calls of active or inactive are those of the source. Rule as the data show it: active = growth inhibition above about 70%; inactive = the rest.

Assays:
[1] = NCI Yeast Anticancer Drug Screen. Data for the rad52 strain (AID 147);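 also: 0% = growth of vehicle-treated control cultures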; details: S. cerevisiae rad52 mutant growth inhibition, stronger effect = higher value
Outline: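 The repair-mutant yeast strain was incubated with compounds, then growth was read and inhibition derived relative to vehicle.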

[2] = NCI Yeast Anticancer Drug Screen. Data for the wt1 strain (AID 149);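 also: 0% = growth of vehicle-treated wt1 cultures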; details: S. cerevisiae wt1 strain (SPY 50644) growth inhibition, stronger effect = higher value
Outline: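 Compounds are added to wt1 yeast cultures. Growth is then measured. Inhibition is expressed relative to vehicle-treated controls.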

[3] = NCI Yeast Anticancer Drug Screen. Data for the rad50EPP+ strain (AID 151);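 also: 0% = growth of vehicle-treated control cultures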; details: S. cerevisiae rad50 mutant strain, stronger effect = higher value
Outline: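 Vehicle-normalised growth inhibition; rad50EPP+ yeast strain, altered in DNA damage repair, compound-treated.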

[4] = NCI Yeast Anticancer Drug Screen. Data for the rad50 strain (AID 155);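 also: 0% = growth of vehicle-only cultures of the same strain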; details: S. cerevisiae rad50 strain growth inhibition, stronger effect = higher value
Outline: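 Inhibition values express reduced yeast growth in compound-treated cultures relative to vehicle-treated controls.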

[5] = NCI Yeast Anticancer Drug Screen. Data for the mec2-1 strain (AID 157); details: S. cerevisiae mec2-1 strain, stronger effect = higher value
Outline: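 Mutant yeast (mec2-1) grown with compound; growth inhibition relative to vehicle control reported.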

[6] = NCI Yeast Anticancer Drug Screen. Data for the rad14 strain (AID 159);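 also: 0% = growth of vehicle-treated control cultures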; details: S. cerevisiae rad14 strain growth inhibition, stronger effect = higher value
Outline: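 A mutant yeast strain defective in DNA damage repair is treated with compound; inhibition of its growth is scored against untreated, vehicle-exposed cultures.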

[7] = NCI Yeast Anticancer Drug Screen. Data for the sgs1 mgt1 strain (AID 161);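 also: 0% = growth of cultures given vehicle only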; details: S. cerevisiae sgs1 mgt1 strain, stronger effect = higher value
Outline: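 Yeast cells carrying a defined DNA-repair defect were exposed to test compounds. Growth inhibition was measured relative to vehicle-treated controls.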

[8] = NCI Yeast Anticancer Drug Screen. Data for the CLN2oe strain (AID 163);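 also: 0% = growth of vehicle-only control cultures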; details: S. cerevisiae CLN2oe strain, stronger effect = higher value
Outline: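 Compounds are applied to yeast harbouring a defined cell-cycle control change; reduced growth compared with vehicle-treated controls gives the value.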

[9] = NCI Yeast Anticancer Drug Screen. Data for the cln2 rad14 strain (AID 165);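 also: 0% = growth equal to vehicle treated cultures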; details: S. cerevisiae cln2 rad14 strain, stronger effect = higher value
Outline: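 Readout is yeast growth inhibition versus vehicle-treated controls, using a strain with cln2 and rad14 alterations exposed to compound.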

[10] = NCI Yeast Anticancer Drug Screen. Data for the bub3 strain (AID 167); details: S. cerevisiae bub3 mutant strain, stronger effect = higher value
Outline: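 Steps: expose the mutant yeast strain to compound; grow alongside vehicle-treated cultures; measure growth; express inhibition against the vehicle cultures.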

[11] = NCI Yeast Anticancer Drug Screen. Data for the wt2 strain (AID 169);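 also: 0% = growth of vehicle-treated yeast cultures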; details: S. cerevisiae wt2 strain growth inhibition, stronger effect = higher value
Outline: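 Against vehicle-treated controls, the growth of yeast exposed to each compound was compared, and the inhibition was recorded.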

[12] = NCI Yeast Anticancer Drug Screen. Data for the mlh1 strain (AID 171);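 also: 0% = growth of vehicle-treated control cultures of the same strain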; details: S. cerevisiae mlh1 strain growth inhibition, stronger effect = higher value
Outline: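 Measured: yeast growth. Reference: vehicle-treated controls. Organism: strain with a defined alteration affecting DNA damage repair or cell cycle control, treated with compound.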

[13] = NCI Yeast Anticancer Drug Screen. Data for the mlh1 rad18 strain (AID 175); details: S. cerevisiae mlh1 rad18 strain growth inhibition, stronger effect = higher value
Outline: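 Genetically defined yeast (DNA repair-deficient) exposed to compounds; growth inhibition determined relative to vehicle.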

[14] = NCI Yeast Anticancer Drug Screen. Data for the rad18 strain (AID 177); details: S. cerevisiae rad18 mutant growth inhibition, stronger effect = higher value
Outline: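 Vehicle-treated cultures served as the baseline for scoring compound-induced growth inhibition in DNA-repair-mutant yeast.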

[15] = NCI Yeast Anticancer Drug Screen. Data for the sgs1 strain (AID 173);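 also: 0% = growth of vehicle-only control cultures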; details: S. cerevisiae sgs1 mutant, stronger effect = higher value
Outline: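 Each compound was added to cultures of the altered yeast strain. Growth was recorded, and inhibition was derived by comparison with vehicle controls.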

[16] = at 5.0 µM (retest, dose inferred, filed as 0.5)
[17] = at 50.0 µM (retest, dose inferred, filed as 5.0)

Measured: growth inhibition

C=C1C(=O)OC2CC1C(OC(C)=O)C/C(C)=C/CC/C(C)=C\CCC2(C)O (stereo not drawn)
60% (inactive) and 95% (active): [13]; [16]
24% (inactive) and 99% (active): [7]; [16]
18% (inactive) and 82% (active): [5]; [16]
51% (inactive) and 97% (active): [9]; [17]
63% (inactive) and 98% (active): [4]; [17]
67% (inactive) and 99% (active): [7]; [17]
24% (inactive) and 85% (active): [4]; [16]
36% (inactive) and 90% (active): [10]; [16]
inactive: [1]; at 1.2 µM -5% | [1]; at 3.7 µM 1% | [1]; at 11.0 µM 15% | [1]; at 33.0 µM 33% | [2]; at 1.2 µM 3% | [2]; at 3.7 µM 11% | [2]; at 11.0 µM 13% | [2]; at 33.0 µM 30% | [3]; at 1.2 µM 15% | [3]; at 3.7 µM 42% | [3]; at 11.0 µM 40% | [3]; at 33.0 µM 31% | [3]; at 100.0 µM 18% | [4]; at 1.2 µM -3% | [4]; at 3.7 µM 9% | [4]; at 11.0 µM 17% | [4]; at 33.0 µM 40% | [5]; at 1.2 µM 11% | [5]; at 3.7 µM 17% | [5]; at 11.0 µM 23% | [5]; at 33.0 µM 37% | [6]; at 1.2 µM 5% | [6]; at 3.7 µM 17% | [6]; at 11.0 µM 31% | [6]; at 33.0 µM 44% | [8]; at 1.2 µM -17% | [8]; at 3.7 µM 9% | [8]; at 11.0 µM 20% | [8]; at 33.0 µM 13% | [9]; [16] 6% and 31% | [10]; at 1.2 µM 6% | [10]; at 3.7 µM -8% | [10]; at 11.0 µM 4% | [10]; at 33.0 µM 24% | [11]; at 1.2 µM -2% | [11]; at 3.7 µM -4% | [11]; at 11.0 µM 12% | [11]; at 33.0 µM 17% | [12]; at 1.2 µM -5% | [12]; at 3.7 µM 19% | [12]; at 11.0 µM 28% | [12]; at 33.0 µM 51% | [14]; at 1.2 µM -15% | [14]; at 3.7 µM 1% | [14]; at 11.0 µM 15% | [14]; at 33.0 µM 49%
active: [1]; at 100.0 µM 88% | [2]; at 100.0 µM 85% | [4]; at 50.0 µM 81.5% and 88.8% | [4]; at 100.0 µM 86% | [5]; [17] 79% and 99% | [5]; at 50.0 µM 81.7% and 91.2% | [5]; at 100.0 µM 89% | [6]; at 100.0 µM 87% | [7]; at 50.0 µM 71.2% and 87.9% | [8]; at 100.0 µM 85% | [9]; at 50.0 µM 78.8% and 89.3% | [10]; [17] 85% and 99% | [10]; at 50.0 µM 84.5% and 90.7% | [10]; at 100.0 µM 85% | [11]; at 100.0 µM 93% | [12]; at 100.0 µM 89% | [13]; [17] 97% | [13]; at 50.0 µM 85.5% and 86.8% | [14]; at 100.0 µM 91%

O=C(/C=C/c1cc(Cl)cc(Cl)c1O)c1cccc(O)c1
inactive: [1]; at 1.2 µM 37% | [1]; at 3.7 µM 36% | [2]; at 1.2 µM 4% | [2]; at 3.7 µM 6% | [2]; at 11.0 µM 50% | [3]; at 1.2 µM 66% | [4]; at 1.2 µM 1% | [4]; at 3.7 µM 16% | [4]; [16] 14% | [4]; at 11.0 µM 67% | [5]; at 1.2 µM -19% | [5]; at 3.7 µM 0% | [5]; [16] -9% | [6]; at 1.2 µM 31% | [6]; at 3.7 µM 48% | [7]; [16] 6% | [9]; [16] 29% | [10]; at 1.2 µM -12% | [10]; at 3.7 µM -11% | [10]; [16] 38% | [10]; at 11.0 µM 39% | [11]; at 1.2 µM 29% | [11]; at 3.7 µM 27% | [12]; at 1.2 µM 0% | [12]; at 3.7 µM 21% | [15]; at 1.2 µM 22% | [15]; at 3.7 µM 23% | [14]; at 1.2 µM 14% | [14]; at 3.7 µM 13% | [14]; at 11.0 µM 56%
active: [1]; at 11.0 µM 80% | [1]; at 33.0 µM 98% | [1]; at 100.0 µM 99% | [2]; at 33.0 µM 98% | [2]; at 100.0 µM 97% | [3]; at 3.7 µM 70% | [3]; at 11.0 µM 86% | [3]; at 33.0 µM 97% | [3]; at 100.0 µM 97% | [4]; at 33.0 µM 97% | [4]; [17] 97% | [4]; at 50.0 µM 94% | [4]; at 100.0 µM 97% | [5]; at 11.0 µM 85% | [5]; at 33.0 µM 99% | [5]; [17] 99% | [5]; at 50.0 µM 95.2% | [5]; at 100.0 µM 98% | [6]; at 11.0 µM 96% | [6]; at 33.0 µM 98% | [6]; at 100.0 µM 97% | [7]; [17] 95% | [7]; at 50.0 µM 94% | [9]; [17] 98% | [9]; at 50.0 µM 91.5% | [10]; at 33.0 µM 97% | [10]; [17] 97% | [10]; at 50.0 µM 93.2% | [10]; at 100.0 µM 97% | [11]; at 11.0 µM 89% | [11]; at 33.0 µM 98% | [11]; at 100.0 µM 98% | [12]; at 11.0 µM 80% | [12]; at 33.0 µM 98% | [12]; at 100.0 µM 98% | [15]; at 11.0 µM 78% | [15]; at 33.0 µM 98% | [15]; at 100.0 µM 98% | [14]; at 33.0 µM 98% | [14]; at 100.0 µM 98%

CN(C)/C=C/c1nnc([N+](=O)[O-])s1
active: [1]; at 100.0 µM 98% | [2]; at 100.0 µM 98% | [3]; at 100.0 µM 96% | [4]; at 33.0 µM 94% | [4]; [17] 90% | [4]; at 50.0 µM 95% | [4]; at 100.0 µM 97% | [5]; at 50.0 µM 76.2% | [5]; at 100.0 µM 90% | [6]; at 33.0 µM 79% | [6]; at 100.0 µM 99% | [7]; [17] 80% | [7]; at 50.0 µM 94% | [8]; at 100.0 µM 97% | [10]; [17] 77% | [10]; at 50.0 µM 96% | [10]; at 100.0 µM 98% | [12]; at 100.0 µM 99% | [15]; at 100.0 µM 98% | [14]; at 100.0 µM 97%
inactive: [1]; at 1.2 µM -2% | [1]; at 3.7 µM -3% | [1]; at 11.0 µM 5% | [1]; at 33.0 µM 28% | [2]; at 1.2 µM -7% | [2]; at 3.7 µM -8% | [2]; at 11.0 µM -10% | [2]; at 33.0 µM -1% | [3]; at 1.2 µM 1% | [3]; at 3.7 µM 12% | [3]; at 11.0 µM 35% | [3]; at 33.0 µM 65% | [4]; at 1.2 µM -8% | [4]; at 3.7 µM -3% | [4]; [16] -144% | [4]; at 11.0 µM 49% | [5]; at 1.2 µM 4% | [5]; at 3.7 µM 0% | [5]; [16] -48% | [5]; at 11.0 µM -6% | [5]; at 33.0 µM 1% | [5]; [17] 4% | [6]; at 1.2 µM -4% | [6]; at 3.7 µM 2% | [6]; at 11.0 µM 28% | [7]; [16] -63% | [8]; at 1.2 µM -2% | [8]; at 3.7 µM -3% | [8]; at 11.0 µM -2% | [8]; at 33.0 µM 9% | [9]; [16] -63% | [9]; [17] -23% | [9]; at 50.0 µM 28.6% | [10]; at 1.2 µM -5% | [10]; at 3.7 µM -2% | [10]; [16] -65% | [10]; at 11.0 µM -3% | [10]; at 33.0 µM 6% | [12]; at 1.2 µM 5% | [12]; at 3.7 µM -8% | [12]; at 11.0 µM -1% | [12]; at 33.0 µM 41% | [15]; at 1.2 µM -2% | [15]; at 3.7 µM -4% | [15]; at 11.0 µM -1% | [15]; at 33.0 µM 24% | [14]; at 1.2 µM 0% | [14]; at 3.7 µM 5% | [14]; at 11.0 µM 21% | [14]; at 33.0 µM 56%
